About 900 (1.7%) of roughly 53,000 compounds showed an effect of 50% or more. Many of the other results were omitted from the sample, so strong results are more common in it than they were.
What follows are compounds tested on Mycobacterium tuberculosis (assay: Cornell - Phenotypic assay to identify agents that inhibit growth of Mycobacterium tuberculosis). Settings: 10 mM as filed; unlikely as a test dose.
Format: functional
Design: scale not given: direction of the effect not stated beside the values

Compared with `CN1CCC2(CC1)C(=O)N(CC1CC1)c1ccccc12.O=C(O)C(F)(F)F`, `Cc1nc(CN2C(=O)COC3(CCN(CC4CC4)CC3)C2C)cs1.O=C(O)C(F)(F)F` (stereo not drawn) is lower in “Percent Effect” value: 8.295% for the first, 6.692% for the second.

Compared with `c1coc(CNCC2Cn3nncc3CO2)c1` (stereo not drawn), `c1cnnc(N2CCCC2CNCc2nc3ccccc3o2)c1` (stereo not drawn) is higher in “Percent Effect” value: -14.67% for the first, 108.2% for the second.

Going from `Cc1cccnc1NCCNC(=O)c1cnc(-c2cccs2)nc1O` to `COc1ccc(OC)c(Sc2ncccc2C(=O)NCCSC)c1`, the “Percent Effect” value falls from 19.3% to -9.266%.

Compared with `COc1cccc(CN(Cc2ccco2)Cc2[nH]cnc2C)c1.O=C(O)CC(O)(CC(=O)O)C(=O)O`, `COc1ccc(CN(Cc2ccco2)Cc2[nH]cnc2C)c(OC)c1.O=C(O)CC(O)(CC(=O)O)C(=O)O` is higher in “Percent Effect” value: -15.02% for the first, 39.21% for the second.

Compared with `COc1ccc(OC)c(CN(Cc2ccco2)Cc2[nH]cnc2C)c1.O=C(O)CC(O)(CC(=O)O)C(=O)O`, `Cc1cccc(-c2noc(C)c2C(=O)NC2CCCOC2)c1.O=C(O)CC(O)(CC(=O)O)C(=O)O` (stereo not drawn) is lower in “Percent Effect” value: 50.25% for the first, 20.12% for the second.

Going from `Cc1noc([C@H]2C[C@H]3OCC[C@H]3N(C3CCC3)C2)n1.O=C(O)C(F)(F)F` to `Cn1cc(C(=O)N2CCO[C@@H]3CN(C4CCC4)C[C@@H]3C2)cn1`, the “Percent Effect” value rises from -34.16% to 3.925%.

Going from `CN(C)C(=O)N1CC2(CCNCC2)c2cc(Cl)ccc21.Cl` to `CC(=O)N1CC2(CCNCC2)c2cc(Cl)ccc21.Cl`, the “Percent Effect” value rises from -44.55% to 63.2%.

Compared with `COC(=O)N1CC2(CCNCC2)c2cc(Cl)ccc21.Cl`, `CN1CCCc2cc(-c3cncn3CC(=O)NC(C)(C)C)ccc21.Cl` is lower in “Percent Effect” value: 26.9% for the first, 13.27% for the second.

Going from `CN(C)Cc1cnn(-c2ccccc2C(=O)NCCC2CCCN2C)c1` (stereo not drawn) to `COCCN1CCN(Cc2cccc(C(=O)N(C)C)c2)CC1`, the “Percent Effect” value falls from 17.58% to -27.32%.

Compared with `O=C(Cc1c[nH]c2ccccc12)N1CCN(C(=O)c2ccoc2)CC1`, `CCN1CCN(C(=O)NCc2cccnc2-n2cccn2)CC1` is lower in “Percent Effect” value: -1.862% for the first, -23.25% for the second.

First: C[S+]([O-])c1nncn1CC(=O)c1cccc(Cl)c1 (stereo not drawn)
Second: C[S+]([O-])c1nncn1CC(=O)c1ccc(Cl)c(Cl)c1 (stereo not drawn)
The “Percent Effect” value of the first is lower: 12.76% for the first, 51.67% for the second.

Going from `C[S+]([O-])c1nncn1CC(=O)c1ccc2c(c1)CCO2` (stereo not drawn) to `Cc1cc(CNC(=O)N2CCOC(c3ccccc3Cl)C2)no1` (stereo not drawn), the “Percent Effect” value falls from 2.009% to -0.6476%.

First: COc1coc(C(=O)Nc2nc(-c3cccnc3)cs2)cc1=O
Second: COc1cccc(CNC(=O)Cn2ccc3c(C)nn(C)c3c2=O)c1
The “Percent Effect” value of the first is higher: 11.19% for the first, 4.678% for the second.

First: O=C(c1ccncn1)N1C[C@H]2CCC[C@@]2(COCC2CCOCC2)C1
Second: CCNC(=O)C1CCN(c2nccc(C3CCCC3)n2)C1 (stereo not drawn)
The “Percent Effect” value of the first is lower: 2.154% for the first, 13% for the second.

Going from `Cc1nc(C)n(CC2CN(Cc3cc(C#N)ccc3F)CCO2)n1` (stereo not drawn) to `Cc1nc(C)n(CC2CCCN(c3ncnc4ccsc34)C2)n1` (stereo not drawn), the “Percent Effect” value rises from 13.34% to 51.96%.

Going from `COc1cc(CC2CC(C(N)=O)=NO2)cc2c1OCO2` (stereo not drawn) to `COC(=O)C1=NOC(Cc2cc(OC)c3c(c2)OCO3)C1` (stereo not drawn), the “Percent Effect” value rises from 13.11% to 104.6%.

Compared with `CCOC(=O)C1=NOC(Cc2cc(OC)c3c(c2)OCO3)C1` (stereo not drawn), `COc1cc(CC2CC(c3ccc4c(c3)OCO4)=NO2)cc2c1OCO2` (stereo not drawn) is lower in “Percent Effect” value: 94.96% for the first, 30.67% for the second.

Compared with `COc1c(CC2CC(C(=O)O)=NO2)c(Br)c2c(c1OC)OCO2` (stereo not drawn), `COc1cc(CNCc2ccc(C(C)O)cc2)cc2c1OCO2` (stereo not drawn) is lower in “Percent Effect” value: 14.91% for the first, 3.367% for the second.

First: Cc1cc(C)nc(C2CCN(C(=O)c3cncnc3C)C2)n1 (stereo not drawn)
Second: Cc1nc(C)n(CC2CCCN(c3ncnc4sccc34)C2)n1 (stereo not drawn)
The “Percent Effect” value of the first is lower: -38.99% for the first, -6.342% for the second.

Going from `Cc1c(C(=O)NC2CCCOC2)nnn1-c1ccccc1` (stereo not drawn) to `Cc1onc(-c2ccncc2)c1C(=O)NC1CCCOC1` (stereo not drawn), the “Percent Effect” value rises from -4.644% to 52.15%.

Compared with `Cc1cnn(CC2CCCN2CC(=O)Nc2cc(C(C)(C)C)no2)c1` (stereo not drawn), `CC(C)c1cc(C2CCCN2C(=O)c2cn3ccsc3n2)no1` (stereo not drawn) is higher in “Percent Effect” value: 16.98% for the first, 31.59% for the second.

Going from `CCC(=O)N1C[C@@H](C(=O)NC)[C@H](c2ccnc(N3CCCC3)n2)C1.Cl` to `CNC(=O)[C@@H]1CN(C(=O)COC)C[C@H]1c1ccnc(N2CCCC2)n1`, the “Percent Effect” value rises from 24.83% to 50.96%.

Going from `CNC(=O)[C@@H]1CN(C(=O)C2CCC2)C[C@H]1c1ccnc(N2CCCC2)n1.Cl` to `CNC(=O)[C@@H]1CN(C(=O)C(C)C)C[C@H]1c1ccnc(N2CCCC2)n1.Cl`, the “Percent Effect” value falls from 54.39% to 37.07%.

First: CNC(=O)[C@@H]1CN(C(=O)CCOC)C[C@H]1c1ccnc(N2CCCC2)n1.Cl
Second: COCCCN(C)c1nc(-c2ccncc2)nc2c1CCN(C(C)=O)C2
The “Percent Effect” value of the first is higher: 43.65% for the first, -26.88% for the second.

Going from `CC(C)c1nn(C)c(N(C)C)c1CNC1CCC(O)CC1` (stereo not drawn) to `CC(C)c1nn(C)c(N(C)C)c1CNC1CCN(C2CC2)CC1.Cl`, the “Percent Effect” value rises from 21.48% to 42.5%.

Compared with `CC(C)c1nn(C)c(N(C)C)c1CNC1CCN(CC2CC2)CC1`, `COCCN1CCC(NCc2c(C(C)C)nn(C)c2N(C)C)CC1` is lower in “Percent Effect” value: 58.14% for the first, 39.85% for the second.

Going from `CC(C)C(=O)N1CCC(NCc2c(C(C)C)nn(C)c2N(C)C)CC1` to `CC(C)c1nn(C)c(N(C)C)c1CNC1CCCCNC1=O` (stereo not drawn), the “Percent Effect” value rises from 31.79% to 91.87%.

First: Cc1nn(C)c(N(C)C)c1CNC1CCCCNC1=O (stereo not drawn)
Second: Cc1nn(C)c(N2CCOCC2)c1CNC1CCCCNC1=O (stereo not drawn)
The “Percent Effect” value of the first is higher: 63.11% for the first, -11.46% for the second.

Compared with `Cc1nn(C)c(Oc2ccccc2)c1CNC1CCCCNC1=O` (stereo not drawn), `Cc1nc(C)n(CC2CCCN(c3ncnc4ccccc34)C2)n1` (stereo not drawn) is lower in “Percent Effect” value: -7.334% for the first, -29.18% for the second.

First: CN(CCc1nccs1)C(=O)CC1(O)CCCCC1
Second: O=C(Cc1cccs1)NCc1ccnc(C2CCCOC2)n1 (stereo not drawn)
The “Percent Effect” value of the first is higher: 19.59% for the first, 6.218% for the second.

Compared with `COCCCNCc1cc(O)c2cc(C)cc(C)c2n1`, `COCCCN(C)c1nc(-c2ccncc2)nc(C)c1C` is higher in “Percent Effect” value: 3.207% for the first, 79.79% for the second.

First: COc1ccc(OC2CCN(c3ccncc3)CC2)cc1
Second: COc1ccc(-n2cc(CNC(=O)c3ccc[nH]3)nn2)cc1
The “Percent Effect” value of the first is higher: 27.59% for the first, 1.2% for the second.

Going from `CC(=O)Cn1nc(-c2ccccc2F)ccc1=O` to `Cc1nn(C)c2c(=O)n(CC(=O)NCc3ccc(N(C)C)cc3)ccc12`, the “Percent Effect” value rises from 6.771% to 96.11%.

Going from `Cc1cccc(CN2C(=O)C[C@H]3[C@@H]2CCN3Cc2ccc(F)cc2)n1.O=C(O)C(F)(F)F.O=C(O)C(F)(F)F` to `O=C(N1CCCO1)[C@@]12CCO[C@@H]1CCN(Cc1ccccn1)C2.O=C(O)C(F)(F)F.O=C(O)C(F)(F)F`, the “Percent Effect” value rises from 15.09% to 16.34%.

Compared with `CCn1nc(C)cc1C(=O)N1C[C@@H]2C[C@@H](c3nnc(C)[nH]3)O[C@@H]2C1`, `CCOC(=O)c1n[nH]cc1-c1cncn1CCCn1nc(C)cc1C.Cl` is higher in “Percent Effect” value: -8.9% for the first, 25.38% for the second.

Going from `Cc1nn(C)c2c(=O)n(CC(=O)NCCC(C)C)ccc12` to `CC1Cc2cc(-c3cncn3CC(=O)NC(C)(C)C)ccc2N1C.Cl` (stereo not drawn), the “Percent Effect” value falls from 2.416% to -2.378%.

First: Oc1ccc(N(CCc2ccccc2)CCn2cncn2)cc1
Second: OCCCN(CCn1cncn1)c1ccccc1
The “Percent Effect” value of the first is higher: 107% for the first, -44.33% for the second.

Compared with `c1ccc(N(CCn2cncn2)CC2CC2)cc1`, `CN(Cc1nc2ccccc2o1)CC1CCCN1c1cccnn1` (stereo not drawn) is higher in “Percent Effect” value: -28.11% for the first, -25.78% for the second.

Compared with `COc1cccc([C@@H]2N[C@H](c3nccs3)Cc3ccsc32)c1OC`, `COc1ccc(OC)c([C@@H]2N[C@H](c3nccs3)Cc3ccsc32)c1` is lower in “Percent Effect” value: 50.54% for the first, 46.52% for the second.

Going from `COc1cc([C@@H]2N[C@H](c3nccs3)Cc3ccsc32)cc(OC)c1OC` to `O=C(NCC(O)c1ccsc1)c1sccc1OC(F)F` (stereo not drawn), the “Percent Effect” value falls from 44.3% to 14.09%.

Going from `Cc1ncc(-c2ccnc(NCCc3ccc(F)cc3)n2)c(=O)[nH]1` to `Cc1nc(-c2ccncc2)nc(N(C)CCc2ccncc2)c1C`, the “Percent Effect” value rises from -5.112% to -4.993%.

Going from `Cn1ncc2c(N3CCN4CCCCC4C3)nc(C3CCCC3)nc21` (stereo not drawn) to `Cc1cc(NC(=O)C2CCN(c3ncccc3C#N)CC2)no1`, the “Percent Effect” value falls from 27.57% to -28.06%.

Going from `Cc1cc(C)n(CCCn2cncc2-c2ccc3c(c2)CC(C)N3C)n1.Cl` (stereo not drawn) to `Cc1nn(C)c(C)c1CCn1cncc1-c1ccc2c(c1)CC(C)N2C.Cl` (stereo not drawn), the “Percent Effect” value rises from 63.97% to 64.61%.

First: CN1CCCc2cc(-c3cncn3CCNC3CCS(=O)(=O)C3)ccc21.Cl (stereo not drawn)
Second: NC(=O)C1CCN(C(=O)NCc2ccc(-c3ccn[nH]3)cc2)CC1
The “Percent Effect” value of the first is higher: 6.115% for the first, -27.61% for the second.

First: Cc1ncccc1C(=O)Nc1cccc(C[S+](C)[O-])c1C (stereo not drawn)
Second: CC(C)Oc1cccc(C(O)CNC(=O)Nc2cccs2)c1 (stereo not drawn)
The “Percent Effect” value of the first is lower: 11.87% for the first, 105% for the second.

Going from `CC(=O)N1CCC2(C1)CN(S(=O)(=O)c1ccccc1)C2` to `Cc1csc(CNC(=O)NCC(O)c2ccccc2)n1` (stereo not drawn), the “Percent Effect” value falls from 13.22% to -28.19%.

First: Cc1nc(CNCC2CCCN2c2cccnn2)oc1C (stereo not drawn)
Second: O=C(Nc1cccnn1)NC(CCCO)c1ccccc1 (stereo not drawn)
The “Percent Effect” value of the first is higher: 5.973% for the first, -8.222% for the second.

Going from `CCC(C)N(Cc1cnc(OC)nc1)Cc1ccsc1` (stereo not drawn) to `CCOc1ccccc1CCNC(=O)NCC(O)c1ccsc1` (stereo not drawn), the “Percent Effect” value rises from -2.85% to 26.35%.

First: O=C(Nc1ccccn1)NC(CCCO)c1ccccc1 (stereo not drawn)
Second: O=C(Nc1cccs1)NC(CCCO)c1ccccc1 (stereo not drawn)
The “Percent Effect” value of the first is lower: -24.69% for the first, 101.4% for the second.

Compared with `O=C(NCC(O)c1ccsc1)Nc1cccs1` (stereo not drawn), `O=C(NCC(O)c1ccccc1)Nc1cccs1` (stereo not drawn) is lower in “Percent Effect” value: 98.83% for the first, 59.31% for the second.

Compared with `CC(C)Oc1cccc(C(O)CNC(=O)NCc2cccs2)c1` (stereo not drawn), `CC(C)Oc1cccc(C(O)CNC(=O)CCc2ccncc2)c1` (stereo not drawn) is higher in “Percent Effect” value: 7.446% for the first, 31.72% for the second.

`O=C(NCCc1ccccc1)NCC(O)c1cccs1` (stereo not drawn) was tested, and the “Percent Effect” value was 16.84%.

Source: ChEMBL document CHEMBL3988442, “University of Dundee, Small-Polar-MMV Screening Library” (2021)
